In PubChem BioAssay AID624255 (Broad Institute, 2012):
Hit rate of the full screen: of about 77,000 compounds, about 4,600 (6%) were called active. Inconclusive results (about 1%) are left out. The sample holds actives, similar compounds and a random draw of the others, so the mix is not that of the screen. Values without a mark were called inactive.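 How the source made its calls: active means mean inhibition above about 93%, with at least 55% of replicates each passing it (limit read from the data, passing the limit was not always enough); inconclusive means only one of those two conditions holds; inactive means neither condition holds.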

test: growth inhibition of T. cruzi in host fibroblasts – cell-based, beta-gal Tulahuen parasites, NIH3T3 host, luminescence, primary screen (AID 624255); details: T. cruzi beta-gal in NIH3T3, GalScreen luminescence, 90 h; at 8.34 µM; stronger effect = higher value

**Q.** For `N#Cc1ccc(-c2ccc3c(c2)[C@H]2[C@H](CCN2Cc2ccc4c(c2)OCO4)[C@@H](CO)N3)cc1`, which inhibition is on record?
**A.** 79.2%

**Q.** Which inhibition does the source give for `Cc1cccc(S(=O)(=O)N2CC[C@@H]3[C@H]2c2cc(C#Cc4ccc(F)cc4)ccc2N[C@@H]3CO)c1` here?
**A.** 12.4%

**Q.** For `C[C@@H]1CN([C@H](C)CO)C(=O)c2cc(NC(=O)Nc3ccccc3)ccc2O[C@H]1CN(C)Cc1ccc(Cl)c(Cl)c1`, which inhibition is on record?
**A.** -217%

**Q.** With `C[C@@H]1CCCCO[C@H](CN(C)C)[C@H](C)CN([C@@H](C)CO)C(=O)c2cc(NC(=O)Cc3ccccc3)ccc2O1` as the molecule, how does the inhibition read?
**A.** -33.2%

**Q.** For `COc1ccc(NC(=O)N2C[C@H](O)COC[C@H]3O[C@@H](CC(=O)N4CCN(C)CC4)CC[C@@H]32)cc1`, which inhibition is on record?
**A.** 7.94%

**Q.** For `C[C@@H](NC(=O)C[C@@H]1CC[C@H]2[C@@H](COC[C@@H](O)CN2C(=O)Nc2cccc(F)c2)O1)c1ccccc1`, which inhibition is on record?
**A.** 33.4%

**Q.** Which inhibition does the source give for `CCCN(C)C[C@H]1Oc2cc(C#CCC(C)C)ccc2S(=O)(=O)N([C@H](C)CO)C[C@H]1C` here?
**A.** 75.8%

**Q.** With `CN1c2ccc(C#Cc3cccnc3)cc2[C@@H]2[C@@H](CCN2S(=O)(=O)c2ccccc2)[C@H]1CO` as the molecule, how does the inhibition read?
**A.** 89.6%

**Q.** For `N#C[C@@H]1[C@@H](c2ccc(C#Cc3cccc(F)c3)cc2)[C@@H](CO)N1C(=O)C1CCC1`, which inhibition is on record?
**A.** 101% (active)

**Q.** For `COc1ccc(S(=O)(=O)Nc2ccc3c(c2)C(=O)N([C@@H](C)CO)C[C@H](C)[C@H](CN(C)S(=O)(=O)c2ccc(F)cc2)OCCCC[C@@H](C)O3)cc1`, which inhibition is on record?
**A.** 94.5%

**Q.** With `CO[C@@H]1CN(C)C(=O)c2ccc(NC(=O)Nc3c(C)noc3C)cc2OC[C@H](C)N(CC2CC2)C[C@H]1C` as the molecule, how does the inhibition read?
**A.** 91.1%

**Q.** Which inhibition does the source give for `COc1cccc(S(=O)(=O)N2CCCCN3[C@H](CO)[C@H](c4ccc(-c5ccncc5)cc4)[C@H]3C2)c1` here?
**A.** 111% (active)

**Q.** With `C[C@@H]1CN([C@H](C)CO)C(=O)c2cc(C3=CCCC3)cnc2O[C@@H]1CN(C)C(=O)Nc1ccc(F)cc1` as the molecule, how does the inhibition read?
**A.** 15.9%

**Q.** With `C[C@@H](NC(=O)[C@H]1[C@H](CO)[C@H]2Cn3c(cccc3=O)[C@@H]1N2Cc1cccnc1)c1ccccc1` as the molecule, how does the inhibition read?
**A.** 50%

**Q.** Which inhibition does the source give for `CCCNC(=O)N(C)C[C@H]1Oc2ncc(C#Cc3ccncc3)cc2C(=O)N([C@@H](C)CO)C[C@@H]1C` here?
**A.** 12.1%

**Q.** For `C[C@@H]1CCCCO[C@H](CN(C)C(=O)Cc2ccccc2)[C@@H](C)CN([C@@H](C)CO)C(=O)c2cc(NC(=O)c3ccccc3)ccc2O1`, which inhibition is on record?
**A.** 46.7%

**Q.** For `CC(C)NC(=O)Nc1ccc2c(c1)C(=O)N([C@@H](C)CO)C[C@H](C)[C@H](CN(C)S(=O)(=O)c1ccc(Cl)cc1)OCCCC[C@H](C)O2`, which inhibition is on record?
**A.** 106% (active)

**Q.** With `COCC(=O)N1C[C@@H](C)[C@H](OC)CN(C)C(=O)c2cc(NC(=O)c3cc(C)on3)ccc2OC[C@@H]1C` as the molecule, how does the inhibition read?
**A.** 60.6%

**Q.** With `O=C(CN1CCOCC1)N1CCCCN2[C@@H](CO)[C@H](c3ccc(/C=C/c4ccccc4)cc3)[C@@H]2C1` as the molecule, how does the inhibition read?
**A.** 102% (active)
